Screens: PubChem, The Scripps Research Institute Molecular Screening Center
FBW7 activator – human FBW7 E3 ligase activation, primary screen. normalized activity (activation), % at 26.1 µM. 0.13% of 650,000 active. AlphaScreen FBW7–phospho-cyclin E peptide binding, activator screen; in the data active = normalized activity above about 1.9%;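 note: purified mutant Fbw7 with reduced substrate affinity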
GPR151 ag – activates the human receptor GPR151. 1% of 650,000 active. activation, % at 11.2 µM. Q8TDV0. PathHunter beta-arrestin GPR151 cells, luminescence; in the data active = activation above about 4.9%
Target sequence (Q8TDV0 whole entry, looked up): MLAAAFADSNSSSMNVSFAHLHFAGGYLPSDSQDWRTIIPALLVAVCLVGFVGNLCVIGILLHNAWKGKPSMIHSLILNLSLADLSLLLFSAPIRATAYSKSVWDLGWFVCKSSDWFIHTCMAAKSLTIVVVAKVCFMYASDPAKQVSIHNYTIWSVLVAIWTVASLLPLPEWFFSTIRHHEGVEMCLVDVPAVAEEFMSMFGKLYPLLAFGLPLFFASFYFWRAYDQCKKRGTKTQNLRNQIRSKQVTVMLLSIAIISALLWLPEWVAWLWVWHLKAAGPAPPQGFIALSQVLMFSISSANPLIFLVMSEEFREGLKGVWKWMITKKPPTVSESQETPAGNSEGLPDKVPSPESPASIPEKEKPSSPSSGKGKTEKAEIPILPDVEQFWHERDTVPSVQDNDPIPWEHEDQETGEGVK
TEAD-YAP inh – TEAD-YAP interaction inhibition. inhibition, % at 9.12 µM. AID 1259422. HEK-TIYL cells, TEAD-Gal4/YAP UAS-luciferase luminescence. 1.4% of 640,000 active; in the data active = inhibition above about 32%
MITF primary – blocks human microphthalmia-associated transcription factor; 0.91% of 650,000 active; inhibition, % at 2.6 µM; O75030; AlphaScreen MITF homodimerization, bead proximity signal; AID 1259374; in the data active = inhibition above about 50%
A number is an active result; n = inactive; x = not tested or not shown. A selection: hits, their analogues and other compounds. The true share with any hit is near 3.5%.

SMILES	FBW7 activator	GPR151 ag	TEAD-YAP inh	MITF primary
O=C(c1csc(-c2cc3ccccc3[nH]2)n1)N1CCc2ccccc21	n	n	40	n
CCCc1ccc(Oc2c(C(F)(F)F)oc3cc(OC(C)=O)ccc3c2=O)cc1	n	n	83.4	n
CC(C)OC(=O)c1sc2nc(-c3ccccc3)ccc2c1N	n	n	84	n
O=C1CC[C@@H](C(=O)N2CCC(Oc3ccc(C(=O)NCCc4ccccc4)cc3)CC2)N1	n	n	39.9	n
Cc1ccc(OCC(=O)Nc2ccccc2F)c(Br)c1	n	n	38	n
Cc1ccc(/C=N/NC(=O)Cn2cnc3c(=O)n(C)c(=O)n(C)c32)cc1	n	n	n	n
COc1ccccc1Cn1ccn(CC(=O)Nc2ccc(Br)cc2)c(=O)c1=O	n	n	n	n
COc1cc(-c2nc3cnccn3c2Nc2ccc(Cl)cc2)ccc1O	n	n	n	n
NC(=O)COc1ccc(Br)cc1	n	n	n	n
CCC(=O)N1c2ccccc2NC2=C(C(=O)CC(c3ccccc3)C2)C1c1c(F)cccc1Cl (centres undefined)	n	n	n	n
O=C(CCl)NC1(C(F)(F)F)Oc2ccccc2O1	n	n	n	n
CCn1c(=NC(=O)c2ccco2)sc2cccc(F)c21	n	n	n	n
COc1ccc(CCNc2nc(Nc3cccc(N(C)C)c3)ncc2C)cc1	n	n	n	n
COC(=O)C12CC3C(C1C(C)=NN2C(C)=O)C3(C)C (centres undefined)	n	n	n	n
O=C(NCC(c1cccs1)N1CCOCC1)c1ccc([N+](=O)[O-])o1 (centres undefined)	n	n	54.8	n
Clc1ccc(N2CCN(Cc3ccoc3)CC2)cc1	n	n	n	n
COc1ccc(NS(=O)(=O)c2cc(NC(=O)CNC(C)=O)ccc2N2CCCC2)cc1	n	n	39	n
CCC(=O)NNC(=O)CSc1nc2cc3c(cc2cc1CC)OCCO3	n	n	n	n
C=C(C)CSc1nc2sc3c(c2c(=O)n1Cc1ccccc1)CCCCC3	n	n	n	n
COc1ccc(C2(CC(=O)N3CCCC(O)C3)CC(=O)N(CCC(C)C)C2=O)cc1 (centres undefined)	n	n	n	n
Cc1ccc(CN2C3=C(C(=O)CC(C)(C)C3)C(c3ccc(Cl)cc3Cl)C3=C2CC(C)(C)CC3=O)cc1	n	n	n	n
CCn1c(=O)c2c(nc3n(CC)c(C)cn23)n(C)c1=O	n	n	n	n
CCc1nnc(NC(=O)c2cc3c(s2)-c2ccccc2S(=O)(=O)C3)s1	n	n	n	n
COC(=O)Cc1ccc(NC(=O)c2ccc(C(C)(C)C)cc2)cc1	n	n	70.8	n
CCCCCC(C)NC(=O)C1C2C=CC(O2)C1C(=O)O (centres undefined)	n	n	n	n
SMILES	FBW7 activator	GPR151 ag	TEAD-YAP inh	MITF primary
Cc1cc(C)c2cc3c(N)c(C(=O)Nc4nccs4)sc3nc2c1	5.4	n	n	n
CCOC(=O)N1CCN(Cc2ccc([N+](=O)[O-])cc2)CC1	n	n	n	n
CCOC(=O)c1c(C)c(C(=O)Nc2ccc(OC)cc2)c(C)n1CC	n	n	47	n
Cc1ccc(-n2nc3ccc(N)cc3n2)c(C)c1	n	n	40	n
COc1ccc(N2C(N)=C(C#N)C(c3ccc(O)c(OC)c3)C3=C2CCCC3=O)cc1 (centres undefined)	n	n	58.0	n
CO[C@@H]1COC(=O)CCC[C@@H](C)[C@H](OC)COC(=O)[C@H](C)NC(=O)C/C=C/[C@H]1C	n	n	x	n
c1ccc(-c2cnc3ccc(NCc4ccccn4)nn23)cc1	n	n	39	n
CC(C)CN(C(=O)COC(=O)c1ccc(Cl)nc1)C1CCS(=O)(=O)C1 (centres undefined)	n	n	n	n
Cc1cccc(C(=O)O/N=C(\N)c2ccccn2)c1	n	n	82	n
Cc1ccc2c(ccc(/C=C/c3ccc(N(C)C)cc3)[n+]2C)c1	n	n	41	n
CN(C)c1ccc2c(c1)OC(N)=C(C#N)C2c1ccc(F)cc1 (centres undefined)	n	n	n	n
COc1cc(C(=O)Nc2cccc(C(=O)Nc3cccc4ccccc34)c2)cc(OC)c1OC	n	n	64.0	n
Cc1cccc2c1N(C)/C(=C/c1cccc[n+]1C)C=C2	n	n	n	n
Oc1cccc(-c2cnn3c(NCC4CC4)ccnc23)c1	n	n	98.2	n
CCNc1nc(NCC)n2c(SCC(=O)Nc3cc(=O)n(C)c(=O)n3C)nnc2n1	n	n	n	73
CCOc1ccccc1/C=C1/C(=O)NN(c2cccc(C)c2)C1=O	n	n	n	n
COc1cc(Nc2nc3c(Nc4ccccc4)ncnc3n2C(C)C)cc(OC)c1OC	n	n	38	n
CC1(Cc2cccc(C#N)c2)C(=O)Nc2ccc(-c3cccnc3)cc21 (centres undefined)	n	n	45	n
COc1cc(-c2nnc3ccc4ccccc4n23)cc(OC)c1OC	n	n	n	n
c1cc(Nc2nc(Nc3ccc4c(c3)OCO4)c3ncn(-c4ccsc4)c3n2)ncn1	10	n	n	n
c1cc(-n2cnc3c(NCCN4CCOCC4)nc(N4CCC(N5CCOCC5)CC4)nc32)cs1	n	n	43	n
COC(=O)c1cn(NC(=O)c2ccccn2)c(=O)c2ccccc12	n	n	62.1	100.4
Cc1ccc(CNC(=O)Cn2c(=O)n(CCc3ccccc3)c(=O)c3cccnc32)cc1	n	n	n	n
CCOC(=O)c1cc(C)nc2ccccc12	n	n	n	n
CCc1ccc(-n2c(SCC(=O)NCC3CCCO3)nc3n[nH]c(C)c3c2=N)cc1 (centres undefined)	n	n	n	n
SMILES	FBW7 activator	GPR151 ag	TEAD-YAP inh	MITF primary
COc1cccc(/C=N/NC(=O)c2cc(-c3ccc(C)cc3)n[nH]2)c1	n	n	45	n
Cc1ccc(C(=O)Nc2sc3c(c2C#N)CCCC3)cc1	n	n	n	n
COc1ccc(CCN2C(=O)CC(C(=O)Nc3ccccc3)SC2=Nc2ccc(F)cc2)cc1 (centres undefined)	n	n	n	n
C=CCNC(=O)c1c(-c2ccccc2)nc2cc(C)ccn12	1.9	n	n	n
Cc1nc(-c2coc3cc(O)ccc3c2=O)cs1	n	n	34	n
COC(=O)C1=C(C)NC2=C(C(=O)CC(C)(C)C2)C1c1ccc(OCc2cccc(C(F)(F)F)c2)c(OC)c1 (centres undefined)	n	n	n	n
Cc1csc2nc(-c3ccc(NS(=O)(=O)c4cccnc4)cc3)cn12	n	n	36	n
CCn1cc(/C=C/C(=O)c2ccc(O)cc2)c(C)n1	n	n	86	n
COCCCNC(=O)/C(=C/c1ccc(Cl)cc1)NC(=O)c1ccccc1	n	n	n	n
Cc1ccccc1N1CCN(Cc2cccs2)CC1	n	n	n	n
CCc1ccc(NC(=O)Nc2nnc(N3C(C)CCCC3C)s2)cc1 (centres undefined)	n	n	n	n
O=C(c1ccc(-c2ccco2)[nH]1)C(F)(F)F	n	n	n	n
N#CC1=C(N)Oc2cc(N)ccc2C1c1cccc(Br)c1 (centres undefined)	n	n	55	n
CCCCOc1c(I)cc(C(=O)O)cc1OCC	n	n	n	n
O=C([C@H]1C[C@@H]2C=C[C@H]1C2)N1CCC(CO)(CCOc2ccccc2)CC1	n	n	n	n
O=C(Nc1ccc(Cl)c(-c2nc3ccccc3o2)c1)c1ccccc1F	n	n	n	n
O=C(NC1CCCCCC1)/C(=C/c1ccco1)n1nnnc1-c1ccccc1	n	n	34	n
CCOc1ccc(NC(=O)CNC(=O)C2CCCCC2)cc1	n	n	n	n
CCCCC(=O)Nc1ccc(Nc2nc(C)cc(N3CCCC3)n2)cc1	n	n	65	n
c1ccc2[nH]c(CNc3nc(Nc4ccncc4)nc4c3ncn4-c3ccsc3)nc2c1	n	n	84.7	n
